Measured values published in PubChem BioAssay AID2098 (Broad Institute, 2009).
About 2,300 (0.77%) of roughly 300,000 compounds were called active.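 Rule for the calls: active = more than half of replicate wells show activity change below -50%, luminescence cut by over half; inconclusive = some wells, but at most half, below -50%; inactive = no replicate well below -50%.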 The list comes from a sample in which actives are over-represented; it also holds similar structures and randomly drawn compounds.

assay: HSF1 inhibitors in luciferase reporter cells, primary screen, cell-based, NIH3T3, luminescence (AID 2098); conditions: NIH3T3-HGL HSE-luciferase, MG132-induced, luminescence 8 h; stronger effect = lower value; screened at 7.5 µM (by protocol);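 note: luciferase reports HSF-1 transcriptional activity via heat shock element; 0% = median of DMSO wells and -100% = zero luminescence signal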

Activity change, negative = inhibition, active:
Cc1cc(C(=O)COC(=O)CNC(=O)c2ccc(F)cc2)c(C)n1Cc1ccco1 -53.9%
O=C1CN(C(=O)COc2c(Cl)cccc2Cl)c2ccccc2N1 -74.4%
Cc1cccc(-n2ncc(Cl)c(Cl)c2=O)c1 -95.3%
CCOC(=O)c1cccc(NC(=O)C2CCN(c3ncnc4c3nc3n4CCCCC3)CC2)c1 -72.4%
Cc1cc(C)c2oc(C(=O)Nc3ccc(S(=O)(=O)Nc4nccc(C)n4)cc3)cc(=O)c2c1 -70.7%
C=C(C)C(=O)O[C@H]1C/C(C)=C\C(=O)/C=C(\C)[C@H](O)[C@@H]2OC(=O)C(=C)[C@@H]21 -73.5%
Cc1ccc(-n2c(=O)cc(N3CCN(Cc4ccccc4)CC3)[nH]c2=O)cc1 -57.4%
C=CCOc1ccc(/C=C2\SC(=S)N(CCC(=O)O)C2=O)cc1 -55%
Cc1cccc(N2CCN(C(c3ccccc3)c3nnnn3CC3CCCO3)CC2)c1C (stereo unspecified) -61%
Cc1ccc(CS(=O)(=O)c2ncc(Cl)c(C(=O)Nc3nnc(C)s3)n2)cc1 -63.4%
O=S1(=O)CC/C(=N\Nc2ccc(F)cc2)c2ccsc21 -74.8%
COc1ccc(CCNCC(O)Cn2ccc3ccccc32)cc1OC (stereo unspecified) -87.6%

Activity change, negative = inhibition, inactive:
COc1ccc(-c2ccc3nnc(SCC(=O)Nc4ccc(NC(C)=O)cc4)n3n2)cc1 -1.23%
COc1ccc(CC(=O)OC(C)C(=O)Nc2ccc(S(N)(=O)=O)cc2)cc1 (stereo unspecified) -3.68%
CCOc1ccc(C(=O)Nc2cc(Cl)ccc2-n2cncn2)cc1OC -3.95%
CCOc1ccc(C(=O)Nc2ccncc2)cc1 4.46%
CCc1c(C)nc(N2CCN(Cc3ccccc3)CC2)[nH]c1=O -0.365%
COc1ccccc1C(=O)NNC(=O)CCN1C(=O)/C(=C\c2ccccc2)SC1=S 3.5%
CN1CCN(c2cc(=O)n(-c3ccc(Cl)cc3)c(=O)[nH]2)CC1 -10.9%
O=C(CCCCCn1c(=S)[nH]c2cc3c(cc2c1=O)OCO3)N1CCN(c2ccc(F)cc2)CC1 0.967%
CCOc1ccc(NCCC(=O)c2ccc3c(c2)OCO3)cc1 -1.61%
Cc1ccn2c(=O)c(NC(=O)c3cccc4ccccc34)c(C)nc2c1 -1.23%
O=C(Nc1c(Br)cc2c(c1Br)Cc1ccccc1-2)C(F)(F)F -5.38%
Cc1nn(C)c(C)c1NS(=O)(=O)c1ccc(OC(F)(F)F)cc1 -8.93%
Cc1ccc(-n2c(C)cc(C(=O)CN3C(=O)C(=O)N(C4CCCC4)C3=O)c2C)cc1 -6.89%
Cc1ccc(C)c(OCCC(=O)Nc2cccc(S(=O)(=O)N3CCCC3)c2)c1 3.66%
OCCCNc1nc(-c2ccccc2)c2cc(Cl)ccc2n1 -1.41%
c1ccc(C[C@H]2CNCCN2CCC23CC4CC(CC(C4)C2)C3)cc1 0.124%
O=S(=O)(/C=C/c1ccccc1)N1CCNCC1 0.181%
CCN(CC)CCNC(=O)CCCCCn1c(=O)[nH]c2cc(C(=O)OC)ccc2c1=O -8.49%
Cc1cc(Cl)ccc1NC(=S)N1CCC(C(N)=O)(N2CCCCC2)CC1 1.76%
COc1cc(/C=N/NC(=O)c2ccc(N3CCCC3=O)cc2)ccc1O -2.17%
CCCOc1ccc(Cl)cc1Nc1nc(NCCO)nc(N2CCCC2)n1 1.49%
COc1ccc(S(=O)(=O)N2CCCCCC2)cc1C(=O)N(C)Cc1cccc(OC)c1OC -1.36%
COc1ccc(Oc2c(Cl)cnn(-c3ccccc3)c2=O)cc1 -5.38%
O=C(Nc1ccc(C(=O)O)c(O)c1)c1ccccc1 2.77%
COc1ccc(C(=O)N/N=C2\CCS(=O)(=O)c3ccc(F)cc32)cc1OC 9.4%
C=CCN1C=C2C(=O)C(C)(OC(=O)CCc3ccccc3)C(=O)C=C2C=C1c1ccc(C#N)cc1 (stereo unspecified) -1.82%
O=C(OCC1OC(Oc2ccc(O)cc2)C(O)C(O)C1O)c1ccccc1 (stereo unspecified) -1.79%
S=C(NCCc1ccccc1)NCC1CCCO1 (stereo unspecified) 14%
COc1cc(OC)c(C(=O)NC2CCCCCC2)cc1OC 2.19%
Oc1c(C(c2ccccn2)N2CCOCC2)ccc2cccnc12 (stereo unspecified) 39.3%
COc1ccc(OC)c(S(=O)(=O)N2CCCC(C(=O)N3CCC(C(N)=O)CC3)C2)c1 (stereo unspecified) -0.699%
O=C(NCC(=O)N1CCCC(C(F)(F)F)C1)c1ccccc1F (stereo unspecified) -2.16%
C[C@@H]1O[C@@H](OC[C@H]2O[C@@H](Oc3c(-c4ccc(O)cc4)oc4cc(O)cc(O)c4c3=O)[C@H](O)[C@@H](O)[C@@H]2O)[C@H](O)[C@H](O)[C@H]1O 2.53%
CCN(C(=O)CSc1nnc(-c2ccncc2)o1)c1ccccc1 -5.45%
COc1ccc(S(=O)(=O)N2CCCCC2)cc1NC(=O)c1cc([N+](=O)[O-])ccc1N1CCOCC1 -3.7%
C=CCNc1ncnc2ccc(Br)cc12 -13.4%
O=C(Cc1ccc(Br)cc1)NCCc1ccccc1 3.74%
Cc1nc2cc3c(cc2s1)OCO3 3.71%
Cc1c(NC(=O)CN(C)CC(=O)Nc2ccc(F)c(F)c2F)c(=O)n(-c2ccccc2)n1C 1.95%
Cc1ccc(CSCC(=O)N(C)CC(=O)Nc2cccc(F)c2)cc1 -0.103%
COc1ccccc1C(=O)NC(CCSC)C(=O)NNC(=O)c1ccccc1C (stereo unspecified) -4.57%
Cc1ccc(-c2csc(NC(=O)C3=COCCO3)n2)cc1C 14.3%
CC(=O)N[C@H]1[C@H]([C@H](O)[C@H](O)CO)OC(C(=O)O)=C[C@@H]1O -3.57%
O=C(Nc1cccnc1)c1cccc(S(=O)(=O)N2CCCC2)c1 -0.574%
